This is one part of a sample in which hits are shown more often than they occur.
MARV entry inh – Marburg virus entry inhibition. Potency, µM (highest dose often 37.8 µM), hits mostly inhibitors. Marburg virus pseudotyped entry inhibition, cell reporter. 300,000 tested, 1.8% active. AID 540276; calls by dose curve; tested in HEK293 cells
Lassa entry inh – Lassa virus entry inhibition; Lassa virus pseudotype entry inhibition, cell reporter; Potency, µM (top dose mostly 37.9 µM), hits mostly inhibitors; 300,000 tested, 1.2% active; AID 540256; calls by dose curve; tested in HEK293 cells; also: nearly all actives have a fitted effect of over 50% in size
Shiga toxin inh – inhibitors of Shiga toxin in Vero cells; Vero cells, Shiga toxin protein synthesis inhibition reporter; inhibition, % at 38.7 µM; 290,000 tested, 9.2% active; in the data active = inhibition mostly above about 28%, no sharp cut-off; inactive = mostly below about 43%
AMA1-RON2 inh – AMA1-RON2 (P. falciparum) interaction inhibition; AlphaScreen AMA1-biotinylated RON2 peptide binding; Potency, µM (series often up to 58.2 µM), usual class: inhibitors; 360,000 tested, 0.2% active; AID 720542; active = well fitted inhibition curve with a large enough effect; inconclusive = small, poorly fitted or top-dose-only effect; inactive = no such curve, though single readings can be large or run the other way; also: nearly all actives have a fitted effect of over 45% in size
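AMA1 (3D7) with his tag at 25 nM final met compounds first, then biotinylated RON2 peptide at 25 nM; detection used donor plus acceptor beads, 10 µg/mL apiece, read by AlphaScreen after 30 min at room temperature.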
CHX counter – affects cycloheximide protein synthesis inhibition readout, counter-screen; AID 2314; max response, %; cell reporter, cycloheximide protein synthesis inhibition counterscreen; 300,000 tested, 12% active; in the data active = max response mostly above about 13%, no sharp cut-off; inactive = mostly below about 14%; also: read at 38.3 µM for the half of the compounds with a filed dose
Numbers stand for hits; - = inactive; ? = inconclusive; . = no result given; + = active, no number.

SMILES | MARV entry inh | Lassa entry inh | Shiga toxin inh | AMA1-RON2 inh | CHX counter
C/C(Cn1nc([N+](=O)[O-])cc1C)=N\NC(=O)COc1ccccc1[N+](=O)[O-] | - | - | + | - | 24.9
CC(=O)OCC1=C[C@@H]2OC(=O)C3=CO[C@@H](O[C@@H]4O[C@H](CO)[C@@H](O)[C@H](O)[C@H]4O)[C@H]1[C@@H]32 | . | . | . | - | .
Cc1cc2c(c(=O)n1Cc1ccccc1)[C@H]1O[C@](c3ccsc3)(Cc3ccccc31)O2 | - | . | . | . | .
COc1ccc2oc3ccccc3c(=O)c2c1 | . | . | - | - | -
NC(=S)Nc1cccc(Cl)c1 | - | ? | - | - | -
CCOC(=O)/C(=N\Nc1ccccc1Cl)N1CCN(C)CC1 | ? | - | - | - | -
COc1ccc(CNC(=O)C2CCN(C(=O)c3csc(Nc4ccc(C)cc4)n3)CC2)cc1 | ? | . | - | - | -
CC(/C=C/c1ccco1)=N\NC(=O)c1cccc(Cl)c1 | - | - | - | - | 35
CN(C)CCN1C(=O)c2cccc3cc([N+](=O)[O-])cc(c23)C1=O | 0.316µM | 0.447µM | . | - | .
O=C(NN=C1C[C@@H](O)[C@H](O)[C@H]2[C@@H]3C(=O)N(C4CCCCC4)C(=O)[C@@H]3CC[C@@H]12)OCc1ccccc1 | - | . | . | . | .
Cc1ccc(NC(=O)c2cnccn2)cc1 | ? | . | 72 | - | 34
Cc1csc(NC(=O)c2ccc(S(=O)(=O)N3CCN(C)CC3)cc2)n1 | - | - | 58.1 | - | 31.9
COc1ccc(C)cc1-n1nnc(S(=O)(=O)c2ccc(C)cc2)c1C | - | - | . | . | .
COc1c(OC)c(O)c2c(=O)cc(-c3c(O)cccc3O)oc2c1OC | . | . | - | - | 17
CC(=O)c1c(C)oc2ccc(N(C(=O)Oc3ccccc3)S(=O)(=O)c3ccc(Br)cc3)cc12 | - | - | . | . | .
COc1ccc(C(=O)Nc2cccc(NC(C)=O)c2)cc1 | . | . | . | - | .
Cc1ccc2nc3c(cc(C(N)=S)c(=N)n3CCCOC(C)C)c(=O)n2c1 | - | - | - | - | -
CCC1CCCCN1C(=O)CSc1nnc(-c2ccc(OC)cc2)o1 (centres undefined) | - | - | - | - | -
O=C(Nc1scc(-c2ccccc2)c1C(=O)O)c1ccco1 | - | - | 63 | - | 31
c1ccc2c(-c3csc(-c4ccncc4)n3)c[nH]c2c1 | . | . | 96 | - | 45
Cc1ncc(/C=C2\C(=O)Nc3ccccc32)[nH]1 | - | ? | 40 | - | 26
O=C(CCC(=O)N(CC(=O)NC1CCCCC1)Cc1cccs1)Nc1ccccn1 | - | - | - | - | -
Cc1ccccc1Cn1nnc(-c2cccc(C(=O)O)c2)n1 | 5.8µM | 13µM | 123.8 | - | 56.1
COc1ccccc1C=NNc1nc(C)cc(=O)[nH]1 | - | - | . | - | .
CCN(CC)c1ccc(C(=O)c2ccccc2C(=O)O)c(O)c1 | - | - | 28 | - | 22
SMILES | MARV entry inh | Lassa entry inh | Shiga toxin inh | AMA1-RON2 inh | CHX counter
O=C(COc1ccc(Cl)cc1)NC1CCSC1=O (centres undefined) | - | - | 53 | - | 19
CCOC(=O)c1cc(-c2ccccc2)n(CCCC(=O)Nc2cc(C)ccc2OC)c1C | . | - | . | . | .
COc1ccc(N2C(=O)/C(=C/c3cccs3)C(=O)NC2=S)cc1 | - | - | - | - | -
CCNC(=O)NC(=O)C(C)OC(=O)C(C)(C)Oc1ccc(Cl)cc1 (centres undefined) | - | ? | - | - | -
CN(C)c1ccc(/C=N\Nc2ccccn2)cc1 | - | ? | 47.1 | - | 23.9
Cc1csc(Nc2ccccc2)[n+]1C | - | - | - | - | 36
CSc1ccccc1NC(=O)c1ccc(N2CCCC2=O)cc1 | . | . | . | - | .
O=C(NCc1ccccn1)Nc1ccccc1 | ? | - | 82.0 | - | 42.8
COc1cccc(-c2cn3nc(C)c(C)nc3n2)c1 | ? | ? | 167 | - | 41
O=S(=O)(NCCOCC(F)(F)F)c1ccc2oc3ccccc3c2c1 | ? | - | - | - | -
c1ccc(CSc2nnc(-c3ccco3)n2Cc2ccco2)cc1 | ? | ? | - | - | 37
CCOc1cccc(/C=N/N=C/c2cccc(OCC)c2O)c1O | - | - | - | - | -
COc1ccc(-c2cc(C(=O)O)c3ccccc3n2)c(OC)c1 | - | - | - | - | -
CNC(=O)C(=O)Nc1nc(C23CC4CC(CC(C4)C2)C3)cs1 | - | - | - | - | 16
O=S(=O)(c1cc(F)ccc1F)N1CCC2(CC1)OCCO2 | . | . | 85 | - | 60
O=C(c1ccccc1)c1cc2c(cc1[N+](=O)[O-])OCCO2 | . | . | - | - | 12
COC(=O)[C@H]1[C@H](C)[C@@]2(O)c3ccccc3N(C)[C@@]1(C)[C@H]2O | - | . | . | . | .

Compound activity from PubChem BioAssay.
